In the first assay the target is FABP9. Put plainly: pooled miR-30 sensor sort-seq; sequence = guide strand. The following applies: shRNA.
TTACTTTCCGGTTGTCTGCTGT registered a sensor-assay potency score (higher = more potent) of -0.00906.
In turn, TTGATTGTTGTCTCTTTGCCAA showed a sensor-assay potency score (higher = more potent) of -0.728.
The same measure, in the same setting: the figure for TTAGTGTCCTGGAAAGAACTTT is -0.461; for TTTTGGACGTGAATCATTGAGC it is -0.43; for TAGTGTCCTGGAAAGAACTTTC it is -1.06.
Consider TTTACTTTCCGGTTGTCTGCTG, for which the sensor-assay potency score (higher = more potent) came out at 0.767.
Turning to TGTCCTGGAAAGAACTTTCTGT, the sensor-assay potency score (higher = more potent) is -0.208.

For the next assay, the target named is FAM103A1. The assay is described as above. The following applies: shRNA.
TTTTCTGTGAATCTACTAGCAA showed a sensor-assay potency score (higher = more potent) of -0.323.
Same read-out and setting: to TACTAGCAAACATCTCTTCAAA belongs -1.05; to ATAATGTCCATATTGCTGGGGA, -0.0469; to TTGTCATTTTCTGTGAATCTAC, -0.838.
Sequence TGTCTGTTGTCTTGCAACCGAT showed a sensor-assay potency score (higher = more potent) of -1.2.
Same read-out and setting: the figure for TCTACTAGCAAACATCTCTTCA is -0.435; for AACATCTCTTCAAACTTTGGAA it is -0.553.
TTGTCTTGCAACCGATTGCCTC returned a sensor-assay potency score (higher = more potent) of -1.09.
For ATCTACTAGCAAACATCTCTTC, the sensor-assay potency score (higher = more potent) is -0.234.
Regarding TTTCTGTGAATCTACTAGCAAA, the sensor-assay potency score (higher = more potent) is -1.27.
For TTCTTGTCTGTGTTGCGGGTAG, the sensor-assay potency score (higher = more potent) is -0.368.

The target of a further assay is FAM111A. Described as above. The following applies: shRNA.
TCTTTTCTCAACCTCAACCTGA returned a sensor-assay potency score (higher = more potent) of -0.463.
Sequence TTTCCTTGTCTTTTAGCTCTTC registered a sensor-assay potency score (higher = more potent) of 0.0612.
The sequence TTCTAATTCATCAACTGGCTGG showed a sensor-assay potency score (higher = more potent) of 0.174.
With TTTCCAATCATCATTCTCCAGA, the sensor-assay potency score (higher = more potent) is -0.625.
Same read-out and setting: the figure for TTACATTTTTCATTGACTGAGT is -0.373.
With TACTCTTTGATTCCTTCTGTGC, the sensor-assay potency score (higher = more potent) was -0.506.
In the case of TTGTTCTCTCAACACACAGGTG, the sensor-assay potency score (higher = more potent) is -0.868.
Regarding TATGTGGTTATCTTCCTTCTGC, the sensor-assay potency score (higher = more potent) was -0.217.
In turn, TTTGAGATCATTTCTAATCAAG displayed a sensor-assay potency score (higher = more potent) of -0.737.
For TTCATATCTTGGTTTCTCCTGT, the sensor-assay potency score (higher = more potent) was 0.306.
In turn, TTGAGAGCCATATATAAGCTAC displayed a sensor-assay potency score (higher = more potent) of -0.708.
Regarding TATCTCTTTTCTGACAGCCTGG, the sensor-assay potency score (higher = more potent) is -0.766.

A further assay deals with FAM113A. The assay is described as above. The following applies: shRNA.
TTCCAGAACATCCTCAAGGTAC yielded a sensor-assay potency score (higher = more potent) of -0.46.
Regarding TAGCTCTCCATTGAGCAGCGAC, the sensor-assay potency score (higher = more potent) is -1.09.
As for TTGAGCAGCGACCATATCTGGA, the sensor-assay potency score (higher = more potent) is -0.708.
Sequence TTGTTGTGTAGCAGCTGCTGGA returned a sensor-assay potency score (higher = more potent) of -0.714.
Regarding TCTCTCTGAGTGTCTGAGCCGC, the sensor-assay potency score (higher = more potent) was -0.879.
In turn, TAGCACTGTAGAAGTTCCCTTC had a sensor-assay potency score (higher = more potent) of 0.54.
TTCAACCACATCCCGCCGCAGG displayed a sensor-assay potency score (higher = more potent) of -1.27.
On the same count and under the same terms, the figure for TGGAAGTGGACCATGTCGCTTC is -0.111; for TTGATGATCACCAGGTCCGGGG it is -0.983; for TTTCTGGAGCAAGAGCACCAGG it is -1.16.
Note: reference of the scale not given here.
